Potency and affinity values are given separately. Activity calls are given as the source filed them. Unless noted, no cut-off is given here; in the data, nearly all actives have IC50 up to about 0.98 µM.
Target: Calcium-dependent protein kinase 1 (Plasmodium falciparum (isolate 3D7)) (UniProt P62344)
Experiment: PfCDPK1 kinase inhibitors, biochemical, TCAMS library (AID 1159585);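 note: inhibitors leave more ATP so luminescence rises with inhibition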
Details: recombinant PfCDPK1, Kinase-Glo ATP depletion luminescence

Calcium-dependent protein kinase 1 (Plasmodium falciparum (isolate 3D7)), sequence (P62344 whole entry, looked up): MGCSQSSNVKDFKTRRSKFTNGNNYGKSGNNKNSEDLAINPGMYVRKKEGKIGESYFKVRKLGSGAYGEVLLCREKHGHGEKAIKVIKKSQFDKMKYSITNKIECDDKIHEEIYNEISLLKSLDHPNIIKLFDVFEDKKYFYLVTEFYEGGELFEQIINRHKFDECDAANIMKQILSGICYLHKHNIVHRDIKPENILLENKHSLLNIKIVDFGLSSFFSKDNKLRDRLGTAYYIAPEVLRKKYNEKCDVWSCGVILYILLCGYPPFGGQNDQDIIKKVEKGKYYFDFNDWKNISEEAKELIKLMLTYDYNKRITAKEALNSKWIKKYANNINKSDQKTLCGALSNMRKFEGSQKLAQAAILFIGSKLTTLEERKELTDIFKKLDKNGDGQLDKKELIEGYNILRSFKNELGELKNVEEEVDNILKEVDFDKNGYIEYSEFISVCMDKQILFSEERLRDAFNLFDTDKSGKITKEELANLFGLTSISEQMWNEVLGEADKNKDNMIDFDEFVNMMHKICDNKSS

outcome, inactive:
O=C(NCCCCN1CCN(c2ccc3c(c2)CCC3)CC1)c1ccc(NC(=O)c2ccc(Cl)cc2)cc1
O=C(NCc1cccnc1)C(c1cc2ccccc2o1)N1CCN(C(c2ccccc2)c2ccccc2)CC1 (stereo not given)
O=C(Nc1cccc(CN2CCCN(Cc3cccnc3)CC2)c1)c1ccc(Cl)c(Cl)c1
Cc1cc(N2CCN(C)CC2)nc2ccc(NC(=O)c3cccc(N(C)C)c3)cc12
COc1ccc2nc(-c3ccc(C(=O)NCCCN4CCN(c5cc(Cl)ccc5OC)CC4)cc3OC)[nH]c2c1
O=C(NCCN1Cc2ccccc2C1=O)c1ccc(Oc2ccc(C(=O)NCCN3Cc4ccccc4C3=O)cc2)cc1
CN(C)Cc1cccc(-c2ccc(NC(=O)c3ccc4c(=O)n(C5CCCCC5)cnc4c3)cc2)c1
COc1ccc(Br)cc1C1Nc2ccc3ccccc3c2C2=C1C(=O)CC(c1ccccc1)C2 (stereo not given)
COc1cccc(NC(=O)Nc2ccc(Nc3nc(C)cc(N4CCCC4)n3)cc2)c1
c1ccc(CN2CCC(NCc3ccc(-c4cccc(CNC5CCCC5)c4)cc3)CC2)cc1
Clc1cccc(Cl)c1CCNCC1CCN(CC2CCCCC2)CC1
Cc1c(Br)cc2[nH]c(-c3ccc(C(=O)NC4CCN(Cc5ccccc5)CC4)cc3)nc2c1C
CC(C)(C)c1ccc(NC(=O)N[C@@H]2CCN(c3ccnc4ccccc34)C2)cc1
C=Cc1sc(CNCCCNc2cc(=O)c3ccccc3[nH]2)c(C)c1Br
CC(=O)N(C)c1cccc(C(=O)Nc2ccc(-c3cccc(-c4nc5c(C)cccc5[nH]4)c3)cc2)c1
O=C(Nc1cccc(Cl)c1Cl)NC1CCN(Cc2cccc(O)c2)CC1
CC(=O)Nc1cccc(C(=O)Nc2cccc(-c3ccc(-c4nc5c(C)cccc5[nH]4)cc3)c2)c1
CCOC(=O)NC1=NC(C)(C)N(OCc2ccc(Cl)c(Cl)c2)C(NC(=O)OCC)=N1
Cc1ncc([N+](=O)[O-])n1CCOC(=O)NC(Nc1ccc(Br)cc1)C(Cl)(Cl)Cl (stereo not given)
O=S(=O)(Nc1cccc(CCN2CCCCC2CCN2CCCC2)c1)c1ccc(-c2ccccc2)cc1 (stereo not given)
COc1cc2nc(NCc3nc4ccccc4[nH]3)nc(N)c2cc1OC
CC(C)Sc1nc2c(c(=O)n1Cc1ccco1)C1(CCCC1)Cc1ccccc1-2
c1ccc(OCCCCN2CCCCC2)cc1
Cc1onc(-c2c(F)cccc2Cl)c1C(=O)Nc1ccccc1I
O=C(NCCc1ccc(Cl)c(Cl)c1)C1CCCN(C(=O)c2ccc(O)c(-c3ccc(Cl)c(Cl)c3)c2)C1 (stereo not given)
CCc1ccc(C(=O)NC(=O)c2ccccc2O)cc1
O=C(/C=C/c1ccc(Cl)c(Cl)c1)NCCCCCCN1CCN(C(=O)Nc2cc(F)cc(F)c2)CC1
CN(Cc1cccc(F)c1)C1CCN(c2cc(NC(=O)c3cccc(F)c3)ccn2)CC1
COc1ccc2ncc(C#N)c(CCN3C[C@H](CNCc4ccccc4)[C@H](O)C3)c2n1
N#Cc1ccc(N2CCN(C(=O)c3cccc(-c4noc(C(F)(F)F)n4)c3)CC2)nc1
CCCCN(CCCC)CCC(O)C(=Cc1ccc(Cl)cc1Cl)c1ccc(C(F)(F)F)cc1N (stereo not given)
CN1CCN(c2ccnc3ccc(NC(=O)Nc4cccc5c(-c6ccncc6)cccc45)cc23)CC1
COc1ccccc1C1CCN(C2CCC(NC(=O)c3cc(-c4ccc(Cl)cc4)cs3)CC2)CC1 (stereo not given)
NC(=O)c1ccc(-n2cnc3cc(F)ccc32)cc1OCc1ccccc1C(F)(F)F (tested in a mixture with another compound)
COc1cc2nc(N3CCC(CNC(=O)c4ccc(-c5ccc(C#N)cc5C)cc4)CC3)nc(N)c2cc1OC
O=C(Nc1cccc(CN2CCCN(Cc3cccc(O)c3)CC2)c1)c1ccc2ccccc2c1
COc1ccccc1Cn1ccnc1SCC(=O)Nc1cccc(C(F)(F)F)c1
c1ccc(CCNCc2ccc(-c3cccc(-c4nc5ccccc5[nH]4)c3)cc2)nc1
c1ccc(CNc2cc(-c3ccccn3)nc(-c3ccccn3)n2)cc1
CCCNCc1ccc(-c2ccc(CN(CCOC)C(=O)c3cnc(C)cn3)cc2)nc1

Target: Plasmodium falciparum protein kinase 6 (PK6, PF3D7_1337100) (UniProt Q8IDW1)
Experiment: PfPK6 kinase inhibitors, biochemical, TCAMS library (AID 1159586; call rule not given here)
Details: recombinant PfPK6, Kinase-Glo ATP depletion luminescence

Plasmodium falciparum protein kinase 6 (PK6, PF3D7_1337100), sequence (Q8IDW1 1-305): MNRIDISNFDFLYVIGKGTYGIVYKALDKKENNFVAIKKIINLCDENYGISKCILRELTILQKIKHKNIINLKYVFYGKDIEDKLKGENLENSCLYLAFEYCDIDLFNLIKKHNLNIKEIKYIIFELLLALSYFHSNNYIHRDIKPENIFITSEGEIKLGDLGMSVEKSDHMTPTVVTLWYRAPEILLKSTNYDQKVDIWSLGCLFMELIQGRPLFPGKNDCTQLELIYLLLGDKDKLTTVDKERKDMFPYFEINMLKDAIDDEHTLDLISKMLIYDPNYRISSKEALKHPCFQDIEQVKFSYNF

outcome, inactive:
O=C(NCCCCN1CCN(c2ccc3c(c2)CCC3)CC1)c1ccc(NC(=O)c2ccc(Cl)cc2)cc1
O=C(NCc1cccnc1)C(c1cc2ccccc2o1)N1CCN(C(c2ccccc2)c2ccccc2)CC1 (stereo not given)
O=C(Nc1cccc(CN2CCCN(Cc3cccnc3)CC2)c1)c1ccc(Cl)c(Cl)c1
Cc1cc(N2CCN(C)CC2)nc2ccc(NC(=O)c3cccc(N(C)C)c3)cc12
COc1ccc2nc(-c3ccc(C(=O)NCCCN4CCN(c5cc(Cl)ccc5OC)CC4)cc3OC)[nH]c2c1
O=C(NCCN1Cc2ccccc2C1=O)c1ccc(Oc2ccc(C(=O)NCCN3Cc4ccccc4C3=O)cc2)cc1
CN(C)Cc1cccc(-c2ccc(NC(=O)c3ccc4c(=O)n(C5CCCCC5)cnc4c3)cc2)c1
COc1ccc(Br)cc1C1Nc2ccc3ccccc3c2C2=C1C(=O)CC(c1ccccc1)C2 (stereo not given)
COc1cccc(NC(=O)Nc2ccc(Nc3nc(C)cc(N4CCCC4)n3)cc2)c1
c1ccc(CN2CCC(NCc3ccc(-c4cccc(CNC5CCCC5)c4)cc3)CC2)cc1
Clc1cccc(Cl)c1CCNCC1CCN(CC2CCCCC2)CC1
Cc1c(Br)cc2[nH]c(-c3ccc(C(=O)NC4CCN(Cc5ccccc5)CC4)cc3)nc2c1C
CC(C)(C)c1ccc(NC(=O)N[C@@H]2CCN(c3ccnc4ccccc34)C2)cc1
C=Cc1sc(CNCCCNc2cc(=O)c3ccccc3[nH]2)c(C)c1Br
CC(=O)N(C)c1cccc(C(=O)Nc2ccc(-c3cccc(-c4nc5c(C)cccc5[nH]4)c3)cc2)c1
O=C(Nc1cccc(Cl)c1Cl)NC1CCN(Cc2cccc(O)c2)CC1
CC(=O)Nc1cccc(C(=O)Nc2cccc(-c3ccc(-c4nc5c(C)cccc5[nH]4)cc3)c2)c1
CCOC(=O)NC1=NC(C)(C)N(OCc2ccc(Cl)c(Cl)c2)C(NC(=O)OCC)=N1
Cc1ncc([N+](=O)[O-])n1CCOC(=O)NC(Nc1ccc(Br)cc1)C(Cl)(Cl)Cl (stereo not given)
O=S(=O)(Nc1cccc(CCN2CCCCC2CCN2CCCC2)c1)c1ccc(-c2ccccc2)cc1 (stereo not given)
COc1cc2nc(NCc3nc4ccccc4[nH]3)nc(N)c2cc1OC
CC(C)Sc1nc2c(c(=O)n1Cc1ccco1)C1(CCCC1)Cc1ccccc1-2
c1ccc(OCCCCN2CCCCC2)cc1
Cc1onc(-c2c(F)cccc2Cl)c1C(=O)Nc1ccccc1I
O=C(NCCc1ccc(Cl)c(Cl)c1)C1CCCN(C(=O)c2ccc(O)c(-c3ccc(Cl)c(Cl)c3)c2)C1 (stereo not given)
CCc1ccc(C(=O)NC(=O)c2ccccc2O)cc1
O=C(/C=C/c1ccc(Cl)c(Cl)c1)NCCCCCCN1CCN(C(=O)Nc2cc(F)cc(F)c2)CC1
CN(Cc1cccc(F)c1)C1CCN(c2cc(NC(=O)c3cccc(F)c3)ccn2)CC1
COc1ccc2ncc(C#N)c(CCN3C[C@H](CNCc4ccccc4)[C@H](O)C3)c2n1
N#Cc1ccc(N2CCN(C(=O)c3cccc(-c4noc(C(F)(F)F)n4)c3)CC2)nc1
CCCCN(CCCC)CCC(O)C(=Cc1ccc(Cl)cc1Cl)c1ccc(C(F)(F)F)cc1N (stereo not given)
CN1CCN(c2ccnc3ccc(NC(=O)Nc4cccc5c(-c6ccncc6)cccc45)cc23)CC1
COc1ccccc1C1CCN(C2CCC(NC(=O)c3cc(-c4ccc(Cl)cc4)cs3)CC2)CC1 (stereo not given)
NC(=O)c1ccc(-n2cnc3cc(F)ccc32)cc1OCc1ccccc1C(F)(F)F (tested in a mixture with another compound)
COc1cc2nc(N3CCC(CNC(=O)c4ccc(-c5ccc(C#N)cc5C)cc4)CC3)nc(N)c2cc1OC
O=C(Nc1cccc(CN2CCCN(Cc3cccc(O)c3)CC2)c1)c1ccc2ccccc2c1
COc1ccccc1Cn1ccnc1SCC(=O)Nc1cccc(C(F)(F)F)c1
c1ccc(CCNCc2ccc(-c3cccc(-c4nc5ccccc5[nH]4)c3)cc2)nc1
c1ccc(CNc2cc(-c3ccccn3)nc(-c3ccccn3)n2)cc1
CCCNCc1ccc(-c2ccc(CN(CCOC)C(=O)c3cnc(C)cn3)cc2)nc1

From PubChem BioAssay
